Results: PubChem BioAssay AID624483 (NMMLSC, 2012)
In all, about 360,000 compounds went through this assay and about 11,000 (3.1%) were called active. Another 2% or so got no clear call; they are omitted. For the sample, actives were picked, then their nearest neighbours and some compounds at random. A number with no mark means an inactive call. Cut-off read from the data, not from the text of the source: active = fluorescence intensity above about 16000; inconclusive = no clear call, values can overlap the other calls; inactive = below that.

Assay: compound fluorescence in toxin protease inhibitor counterscreen, primary screen, artefact control for toxin protease inhibitor project, biochemical, multiplex microsphere, HTS (AID 624483)
Conditions: compound autofluorescence counterscreen, microsphere flow cytometry; hits give high values
For `CN(C)/C=C/C(=O)c1ccccc1F`, the fluorescence intensity was 4920.
In the case of `CC(=O)c1c(O)n(C2CCCCCC2)c(=O)[nH]c1=O`, the fluorescence intensity is reported as 2970.
`O=C(OCC(=O)N1CCCCCC1)c1ccc(Cl)nc1` gave a fluorescence intensity of 3860.
Work on `CC1(C(=O)NS(=O)(=O)c2ccc(C#N)cc2)CCN1C(=O)CC1CCCC1` (stereo not given) yielded a fluorescence intensity of 3000.
With `C[C@H]1CN([C@@H](C)CO)C(=O)CCCn2cc(nn2)CO[C@@H]1CN(C)C(=O)Nc1ccccc1` the fluorescence intensity was 2950.
In the case of `CN(C1CCS(=O)(=O)C1)S(=O)(=O)c1ccc2ccccc2c1` (stereo not given), the fluorescence intensity is reported as 5860.
With `O=C1CCC(C(=O)N2CCC(O)(c3ccccc3)CC2)CN1CCc1ccccc1` (stereo not given) the fluorescence intensity was 5620.
Work on `CC1(C(=O)Nc2cccc3c2CCCC3)CCN1C(=O)CCc1ccc(Cl)cc1Cl` (stereo not given) yielded a fluorescence intensity of 3570.
For `COC(=O)c1cccc(NC(=O)CSc2nc(C)cc(=O)[nH]2)c1`, the fluorescence intensity was 19300 (active).
Compound `COc1ccc(C2=Nc3ccccc3NC(=O)C2N(C(=O)c2cc3ccccc3[nH]2)c2ccccc2)cc1` (stereo not given) has a fluorescence intensity of 6050.
`Cc1nn(-c2ccccc2)c2[nH]c(C(F)(F)F)cc(=O)c12` gave a fluorescence intensity of 4600.
`CCOC(=O)Cn1c(SC)nc2sc3c(c2c1=O)CC(C)(C)OC3` gave a fluorescence intensity of 6860.
In the case of `CC(C)(CCl)C(=O)Nc1ccc(Sc2ccc(F)cc2)cc1`, the fluorescence intensity is reported as 20700 (active).
With `CC(=O)N1CCN(c2cccc(C)c2C)CC1` the fluorescence intensity was 20800 (active).
Compound `OC[C@@H]1CN(Cc2ccncc2)C[C@H](n2cnc3c(N4CCN(c5ccccc5)CC4)ncnc32)O1` has a fluorescence intensity of 3810.
`O=S(=O)(c1ccc(Cl)cc1)N1CCCN(c2ccc(C(F)(F)F)cn2)CC1` showed a fluorescence intensity of 6060.
Work on `CC(Oc1ccccc1F)C(=O)NN` (stereo not given) yielded a fluorescence intensity of 2470.
With `COc1ccc(C(=O)NCC[N+](C)(C)C)cc1` the fluorescence intensity was 5780.
Work on `CCOC(=O)c1cccc(NC(=O)CCn2nnc3ccccc32)c1` yielded a fluorescence intensity of 4180.
For `Cc1cc(C)n2c(NCc3ccccc3)c(CC(C)C)nc2n1`, the fluorescence intensity was 6800.
With `Cc1ccc2[nH]c(=O)c(CN(CC3COCCO3)C(=O)Nc3ccccc3C)cc2c1` (stereo not given) the fluorescence intensity was 3250.
Compound `Cc1ccccc1C(OCCN(C)C)C1CCCCC1` (stereo not given) has a fluorescence intensity of 2370.
With `CC1(C(=O)NS(=O)(=O)c2ccccc2)CCN1C(=O)C/C=C/c1ccccc1` (stereo not given) the fluorescence intensity was 3600.
`CC(C)CCN1NC2(CCC(C)CC2)NC1=S` (stereo not given) gave a fluorescence intensity of 3830.
For `CCCCN1CC(N2CCN(Cc3cccc(C)c3)CC2)CS1(=O)=O` (stereo not given), the fluorescence intensity was 6580.
With `CCCCOC(=O)c1ccc(N2C(=O)CC(N3CCN(C/C=C/c4ccccc4)CC3)C2=O)cc1` (stereo not given) the fluorescence intensity was 22500 (active).
Compound `COc1ccc(CNC(=O)CN2C(=O)NC3(CCCc4sccc43)C2=O)cc1` (stereo not given) has a fluorescence intensity of 5880.
Work on `Cc1nccn1-c1ccc(NC(=O)[C@H]2O[C@@H](n3cnc4c(N)ncnc43)[C@H](O)[C@@H]2O)cc1` yielded a fluorescence intensity of 5940.
For `O=C1CC2(CC(c3ccc(Cl)cc3)=NO2)C(=O)N1c1ccccc1` (stereo not given), the fluorescence intensity was 5420.
For `CS(=O)(=O)c1cccc(-c2ccc3nncn3c2)c1`, the fluorescence intensity was 3880.
For `COc1ccc(-n2c(C)cc(C(=O)COC(=O)c3cc(OC)c(OC)cc3NC(=O)c3cccs3)c2C)cc1`, the fluorescence intensity was 2450.
Work on `O=C(NCc1cccs1)c1ccc(Br)o1` yielded a fluorescence intensity of 2540.
`CC(C(=O)O)n1cnc2sc3c(c2c1=O)CCCC3` (stereo not given) gave a fluorescence intensity of 4940.
For `CC(C)C[C@@H]1COc2cc(N3CCC[C@@H]3CO)ccc2S(=O)(=O)N1`, the fluorescence intensity was 6270.
In the case of `CS(=O)(=O)N1CCN(C(=O)c2cc3ccccc3oc2=O)CC1`, the fluorescence intensity is reported as 20900 (active).
`O=C(Nc1cccc(Cc2ccccc2)c1)Nc1ccc2nc([C@@H]3O[C@H](CO)[C@@H](O)[C@H](O)[C@H]3O)[nH]c2c1` showed a fluorescence intensity of 5830.
For `O=c1c2ccccc2nc(N/N=C/c2ccccc2)n1O`, the fluorescence intensity was 24900 (active).
For `CCOC(=O)c1ccc2c(c1)nc(SCC(=O)NC(C)C)n2CC`, the fluorescence intensity was 19400 (active).
With `CNC(=O)CN1C(=O)NC(c2ccccc2)(c2ccccc2)C1=O` the fluorescence intensity was 4630.
Compound `CN(C)C(=O)CSc1n[nH]c(-c2ccco2)n1` has a fluorescence intensity of 2630.
Work on `Cn1ncc2c(Nc3cccc4ccccc34)ncnc21` yielded a fluorescence intensity of 3210.
For `COc1ccc(S(=O)(=O)Nc2c(C)n(C)n(-c3ccccc3)c2=O)cc1`, the fluorescence intensity was 16100 (active).
`CC1Cc2ccccc2N1C(=O)CSc1nnc(C2CC2)n1C` (stereo not given) gave a fluorescence intensity of 4920.
`CCOC(=O)c1cnc2c(c(C)nn2CC)c1Cl` gave a fluorescence intensity of 4390.
In the case of `CCOC(=O)N1CCC(C(N)=O)CC1`, the fluorescence intensity is reported as 4320.
For `Cc1cc(S(=O)(=O)NCC(C)C)ccc1OCC(=O)NC1CC1`, the fluorescence intensity was 5980.
`CCOC(=O)C1=CN(Cc2ccc(Br)cc2)S(=O)(=O)N(C)C1C` (stereo not given) gave a fluorescence intensity of 2790.
`Cc1cc(C)n(-c2nc(C(F)(F)F)nc3ccccc23)n1` showed a fluorescence intensity of 3100.
Work on `CC(=O)c1c(Nc2ccccc2)sc(C(=O)c2ccccc2)c1C` yielded a fluorescence intensity of 2060.
Compound `Cc1sc(NC(=O)c2ccc3ncsc3c2)c(C(N)=O)c1C` has a fluorescence intensity of 5240.
With `O=C(COc1ccc(Cl)cc1Cl)NCCCNC(=O)c1cnccn1` the fluorescence intensity was 3160.
With `O=C(CC1NCCNC1=O)Nc1ccc(Oc2ccccc2)cc1` (stereo not given) the fluorescence intensity was 16900 (active).
Compound `COc1ccccc1-c1cc(C(=O)N2CCCCC2)no1` has a fluorescence intensity of 4320.
With `CC(=O)c1ccc(Nc2nc(C(N)c3ccccc3)cs2)cc1` (stereo not given) the fluorescence intensity was 3990.
With `Nc1nnnn1/N=C/c1cccs1` the fluorescence intensity was 21800 (active).
With `COc1ccc(-c2nnn(CC(=O)N(CCO)C(C(=O)NC3CCCC3)c3ccc(F)cc3)n2)cc1` (stereo not given) the fluorescence intensity was 20700 (active).
With `CCCCCc1c(Cc2ccccc2)ncn1CCc1ccccc1OC` the fluorescence intensity was 4640.
`COc1ccc(NC(=O)CSc2nnc(-c3cccs3)n2Cc2ccco2)cc1OC` showed a fluorescence intensity of 10300.
In the case of `COc1ccc(/C=N/Nc2nc3ccccc3c(=O)[nH]2)cc1`, the fluorescence intensity is reported as 19400 (active).
For `CC(C)(C)NC(=O)C(=O)NCc1ccncc1`, the fluorescence intensity was 2060.
